Compounds without any hit were thinned out: in the full panel of roughly 79,000, 15% have a hit. Activity calls are given as the source filed them. Rule as the data show it: active = growth inhibition above about 70%; inactive = the rest.
Experiments:
[1] = NCI Yeast Anticancer Drug Screen. Data for the rad52 strain (AID 147);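 also: 0% = growth of vehicle-treated control cultures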; settings: S. cerevisiae rad52 mutant growth inhibition, active compounds read high
Summary of the method: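 DNA repair-defective yeast; compound exposure; growth scored against vehicle controls.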

[2] = NCI Yeast Anticancer Drug Screen. Data for the wt1 strain (AID 149);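 also: 0% = growth of vehicle-treated wt1 cultures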; settings: S. cerevisiae wt1 strain (SPY 50644) growth inhibition, active compounds read high
Summary of the method: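 Vehicle-normalised growth inhibition; strain wt1; compound exposure.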

[3] = NCI Yeast Anticancer Drug Screen. Data for the rad50EPP+ strain (AID 151);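 also: 0% = growth of vehicle-treated control cultures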; settings: S. cerevisiae rad50 mutant strain, active compounds read high
Summary of the method: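 rad50EPP+ yeast treated with test compounds. Readout: growth vs vehicle control.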

[4] = NCI Yeast Anticancer Drug Screen. Data for the mgt1 strain (AID 153); settings: S. cerevisiae mgt1 mutant growth inhibition, active compounds read high
Summary of the method: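 Growth inhibition relative to vehicle controls was scored for the mgt1 yeast strain after compound exposure.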

[5] = NCI Yeast Anticancer Drug Screen. Data for the rad50 strain (AID 155);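 also: 0% = growth of vehicle-only cultures of the same strain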; settings: S. cerevisiae rad50 strain growth inhibition, active compounds read high
Summary of the method: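 A DNA repair-deficient yeast mutant serves as the test organism; compound-induced growth inhibition is calculated against vehicle-treated cells.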

[6] = NCI Yeast Anticancer Drug Screen. Data for the mec2-1 strain (AID 157); settings: S. cerevisiae mec2-1 strain, active compounds read high
Summary of the method: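 Growth inhibition is read against vehicle-treated controls after compound exposure of the mec2-1 yeast strain, which is defective in DNA damage repair or cell cycle control.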

[7] = NCI Yeast Anticancer Drug Screen. Data for the rad14 strain (AID 159);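 also: 0% = growth of vehicle-treated control cultures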; settings: S. cerevisiae rad14 strain growth inhibition, active compounds read high
Summary of the method: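 Vehicle-treated cultures served as the baseline for growth inhibition of a DNA repair-mutant yeast strain exposed to each compound.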

[8] = NCI Yeast Anticancer Drug Screen. Data for the sgs1 mgt1 strain (AID 161);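 also: 0% = growth of cultures given vehicle only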; settings: S. cerevisiae sgs1 mgt1 strain, active compounds read high
Summary of the method: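 Yeast cells carrying a defined DNA-repair defect were exposed to test compounds. Growth inhibition was measured relative to vehicle-treated controls.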

[9] = NCI Yeast Anticancer Drug Screen. Data for the CLN2oe strain (AID 163);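 also: 0% = growth of vehicle-only control cultures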; settings: S. cerevisiae CLN2oe strain, active compounds read high
Summary of the method: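 Compound-treated yeast; growth vs vehicle ctrl = % inhibition. Genetically altered strain (cell-cycle control).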

[10] = NCI Yeast Anticancer Drug Screen. Data for the cln2 rad14 strain (AID 165);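 also: 0% = growth equal to vehicle treated cultures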; settings: S. cerevisiae cln2 rad14 strain, active compounds read high
Summary of the method: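 Growth inhibition, relative to vehicle-treated controls, is the read-out. The test organism is a yeast strain with defined genetic alterations, cln2 rad14.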

[11] = NCI Yeast Anticancer Drug Screen. Data for the bub3 strain (AID 167); settings: S. cerevisiae bub3 mutant strain, active compounds read high
Summary of the method: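 Inhibition values come from growth of compound-treated mutant yeast normalised to vehicle-treated controls.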

[12] = NCI Yeast Anticancer Drug Screen. Data for the wt2 strain (AID 169);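 also: 0% = growth of vehicle-treated yeast cultures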; settings: S. cerevisiae wt2 strain growth inhibition, active compounds read high
Summary of the method: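 Compound exposure of yeast; growth compared with vehicle controls; inhibition reported.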

[13] = NCI Yeast Anticancer Drug Screen. Data for the mlh1 strain (AID 171);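 also: 0% = growth of vehicle-treated control cultures of the same strain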; settings: S. cerevisiae mlh1 strain growth inhibition, active compounds read high
Summary of the method: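 Compounds are applied to a genetically altered yeast strain, and its growth is compared with that of vehicle-treated cultures to give percent inhibition.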

[14] = NCI Yeast Anticancer Drug Screen. Data for the sgs1 strain (AID 173);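 also: 0% = growth of vehicle-only control cultures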; settings: S. cerevisiae sgs1 mutant, active compounds read high
Summary of the method: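 Compounds applied to genetically altered yeast; growth compared with vehicle-treated cultures to give % inhibition.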

[15] = NCI Yeast Anticancer Drug Screen. Data for the mlh1 rad18 strain (AID 175); settings: S. cerevisiae mlh1 rad18 strain growth inhibition, active compounds read high
Summary of the method: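 Cells of a genetically altered yeast strain, deficient in DNA damage repair, were treated with compound. Their growth was then compared with that of vehicle-treated cultures to give inhibition.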

[16] = NCI Yeast Anticancer Drug Screen. Data for the rad18 strain (AID 177); settings: S. cerevisiae rad18 mutant growth inhibition, active compounds read high
Summary of the method: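 Compounds are applied to a repair-deficient yeast strain, and growth is compared with that of vehicle-treated cultures to give percent inhibition.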

[17] = at 5.0 µM (retest, dose inferred, filed as 0.5)
[18] = at 50.0 µM (retest, dose inferred, filed as 5.0)

Measured: growth inhibition

CC(=O)O[C@H]1C(=O)[C@@]2(C)[C@H]([C@H](OC(=O)c3ccccc3)[C@]3(O)C[C@H](OC(=O)[C@H](O)[C@@H](NC(=O)c4ccccc4)c4ccccc4)C(C)=C1C3(C)C)[C@]1(OC(C)=O)CO[C@@H]1C[C@@H]2O
inactive: [1]; at 1.2 µM 0% | [1]; at 3.7 µM 0% | [1]; at 11.0 µM 1% | [1]; at 33.0 µM 1% | [1]; at 100.0 µM 0% | [2]; at 1.2 µM -1% | [2]; at 3.7 µM -2% | [2]; at 11.0 µM -2% | [2]; at 33.0 µM -3% | [2]; at 100.0 µM -18% | [3]; at 1.2 µM -4% | [3]; at 3.7 µM -2% | [3]; at 11.0 µM -2% | [3]; at 33.0 µM 3% | [3]; at 100.0 µM 0% | [4]; at 1.2 µM -2% | [4]; at 3.7 µM -2% | [4]; at 11.0 µM -3% | [4]; at 33.0 µM -3% | [4]; at 100.0 µM -7% | [5]; at 1.2 µM -1% | [5]; at 3.7 µM -2% | [5]; at 11.0 µM 0% | [5]; at 33.0 µM -1% | [5]; at 50.0 µM 23.4% | [5]; at 100.0 µM -6% | [6]; at 1.2 µM -5% | [6]; at 3.7 µM -2% | [6]; at 11.0 µM 2% | [6]; at 33.0 µM -4% | [6]; at 50.0 µM 18.3% | [6]; at 100.0 µM -10% | [7]; at 1.2 µM -1% | [7]; at 3.7 µM -2% | [7]; at 11.0 µM 1% | [7]; at 33.0 µM -2% | [7]; at 100.0 µM -5% | [8]; at 50.0 µM -9% | [9]; at 1.2 µM -4% | [9]; at 3.7 µM -4% | [9]; at 11.0 µM -5% | [9]; at 33.0 µM -7% | [9]; at 100.0 µM -13% | [10]; at 50.0 µM 24.1% | [11]; at 1.2 µM -5% | [11]; at 3.7 µM -5% | [11]; at 11.0 µM 2% | [11]; at 33.0 µM -13% | [11]; at 50.0 µM -4.15% | [11]; at 100.0 µM -3% | [12]; at 1.2 µM -2% | [12]; at 3.7 µM -2% | [12]; at 11.0 µM -4% | [12]; at 33.0 µM -4% | [12]; at 100.0 µM -5% | [13]; at 1.2 µM -1% | [13]; at 3.7 µM -4% | [13]; at 11.0 µM -3% | [13]; at 33.0 µM -4% | [13]; at 100.0 µM -6% | [14]; at 1.2 µM -3% | [14]; at 3.7 µM -3% | [14]; at 11.0 µM -1% | [14]; at 33.0 µM -3% | [14]; at 100.0 µM -4% | [15]; at 50.0 µM 15.8%

BrCc1ccccc1C(c1ccccc1)c1ccccc1
inactive: [1]; at 1.2 µM 9% | [2]; at 1.2 µM -2% | [2]; at 3.7 µM 34% | [3]; at 1.2 µM 1% | [3]; at 3.7 µM 6% | [3]; at 11.0 µM 8% | [3]; at 33.0 µM 9% | [3]; at 100.0 µM 15% | [5]; at 1.2 µM 8% | [5]; [17] 12% | [6]; at 1.2 µM 4% | [6]; at 3.7 µM 42% | [6]; [17] 21% | [7]; at 1.2 µM 3% | [7]; at 3.7 µM 64% | [8]; [17] 58% | [9]; at 1.2 µM 8% | [9]; at 3.7 µM 64% | [10]; [17] 49% | [11]; at 1.2 µM 4% | [11]; at 3.7 µM 56% | [11]; [17] 24% | [12]; at 1.2 µM -1% | [12]; at 3.7 µM 62% | [13]; at 1.2 µM 10% | [13]; at 3.7 µM 68% | [14]; at 1.2 µM 9% | [16]; at 1.2 µM 25%
active: [1]; at 3.7 µM 79% | [1]; at 11.0 µM 96% | [1]; at 33.0 µM 96% | [1]; at 100.0 µM 94% | [2]; at 11.0 µM 96% | [2]; at 33.0 µM 97% | [2]; at 100.0 µM 95% | [5]; at 3.7 µM 85% | [5]; at 11.0 µM 97% | [5]; at 33.0 µM 96% | [5]; [18] 96% | [5]; at 50.0 µM 98.1% | [5]; at 100.0 µM 93% | [6]; at 11.0 µM 95% | [6]; at 33.0 µM 96% | [6]; [18] 98% | [6]; at 50.0 µM 98.2% | [6]; at 100.0 µM 96% | [7]; at 11.0 µM 96% | [7]; at 33.0 µM 97% | [7]; at 100.0 µM 95% | [8]; [18] 98% | [8]; at 50.0 µM 97.9% | [9]; at 11.0 µM 97% | [9]; at 33.0 µM 97% | [9]; at 100.0 µM 96% | [10]; [18] 93% | [10]; at 50.0 µM 95.8% | [11]; at 11.0 µM 96% | [11]; at 33.0 µM 97% | [11]; [18] 97% | [11]; at 50.0 µM 97.3% | [11]; at 100.0 µM 94% | [12]; at 11.0 µM 97% | [12]; at 33.0 µM 96% | [12]; at 100.0 µM 95% | [13]; at 11.0 µM 97% | [13]; at 33.0 µM 97% | [13]; at 100.0 µM 96% | [14]; at 3.7 µM 84% | [14]; at 11.0 µM 97% | [14]; at 33.0 µM 97% | [14]; at 100.0 µM 96% | [15]; [17] 82% | [15]; [18] 97% | [15]; at 50.0 µM 98.3% | [16]; at 3.7 µM 89% | [16]; at 11.0 µM 96% | [16]; at 33.0 µM 97% | [16]; at 100.0 µM 96%

From PubChem BioAssay (NCI)
